A549 tox: A549 cytotoxicity, counter-screen for Nrf2 inhibitors; A549 ARE-Fluc cells, CellTiter-Fluor viability, 18-24 h; Potency, µM (highest dose often 46 µM), actives largely listed as inhibitors; hit rate 0.16% among 390,000; AID 504648
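A549 ARE_Fluc cells in 5% FBS OPTI-MEM were exposed to compounds in concentration-response for 18-24 h at 37 deg C. Viability was read by CellTiter-Fluor fluorescence (Ex 405/Em 525) after 30 min, before the luciferase read.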
HepG2 tox-1: kills HepG2 cells in TGF-b inhibitor counter-screen; HepG2 CAGA-GFP viability, ATP luminescence, 18 h; Potency, µM (series often up to 46.1 µM), actives largely listed as cytotoxic; hit rate 0.76% among 410,000
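CellTiter-Glo luminescence gave cytotoxicity after 18 hours at 37 degrees C. The cells were HepG2 CAGA-GFP in 1% FBS DMEM, stimulated with 500 pg/mL TGF-beta after compound addition. %Activity was normalised to no-cell wells (complete cell-killing) and DMSO (no toxicity), and curves were fitted and classified.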
Nrf2 ARE act: activators of Nrf2 (ARE) signaling. AREc32 ARE-luciferase reporter (MCF7-derived line), luminescence, 24 h. Potency, µM (titrated, usually from 46.1 µM), usual class: activators. hit rate 0.31% among 410,000; further: nearly all actives have a fitted effect of over 65% in size
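AREc32 cells carrying an ARE-driven firefly luciferase reporter were seeded at 1000 cells/well in OPTI-MEM with 5% FBS, then exposed to compound for 24 hr at 37 deg C. Luminescence was read with Steady-Glo after 30 min at RT.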
TGFb inhibitor: TGF-b pathway inhibition | HepG2 CAGA-GFP TGF-b/SMAD3 reporter, GFP fluorescence, 18 h; TGF-beta stimulated, 500 pg/mL final | hit rate 1.2% among 410,000 | Potency, µM (series often up to 46.1 µM), actives largely listed as inhibitors; further: nearly all actives have a fitted effect of over 65% in size
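Inhibition was scored as loss of TGF-beta-induced (500 pg/mL final, 18 hours, 37 degrees C) GFP in HEPG2 cells carrying a CAGA-GFP reporter, in DMEM with 1% FBS. Well GFP was summed per cell; Activity was normalised to unstimulated and stimulated DMSO wells, then concentration-response fitting.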
Nrf2 inh: Nrf2 pathway inhibition | A549 ARE-Fluc reporter, luciferase luminescence, 18-24 h | Potency, µM (titrated, usually from 46 µM), most hits filed as inhibitors | hit rate 2.1% among 360,000; further: nearly all actives have a fitted effect of over 60% in size
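Nrf2 function is reported as luminescence of an ARE-controlled luciferase in A549 cells. Compounds were tested at several concentrations, and a CellTiter-Fluor read on the same wells flagged cytotoxicity.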
TGFb CAGA inh: confirmation of TGF-b signaling inhibitors in HepG2 reporter cells. HepG2 CAGA-GFP TGF-b reporter, GFP fluorescence, 18 h; cells stimulated with TGF-beta, 500 pg/mL. AID 720534. shares compounds with TGFb inhibitor. hit rate 63% among 1,600. Potency, µM (titrated, usually from 46.1 µM), usual class: inhibitors; further: nearly all actives have a fitted effect of over 65% in size
HepG2 tox-2: HepG2 cytotoxicity, TGF-b inhibitor counterscreen. shares compounds with TGFb inhibitor. HepG2 CAGA-GFP viability, ATP luminescence, 18 h; cells stimulated with TGF-beta, 500 pg/mL. Potency, µM (titrated, usually from 46.1 µM), hits mostly inhibitors. hit rate 27% among 1,600; further: nearly all actives have a fitted effect of over 70% in size
TGFb CCL64 inh: TGF-b inhibition, CCL64 orthogonal assay. hit rate 41% among 1,600. CCL64 CAGA-GFP reporter, TGF-b stimulated, GFP fluorescence, 18 h. Potency, µM (top dose mostly 46.1 µM), usual class: inhibitors. AID 720536. shares compounds with TGFb inhibitor; further: nearly all actives have a fitted effect of over 65% in size
TGFb COP inh: TGF-b inhibition validated with COP promoter | shares compounds with TGFb inhibitor | HepG2 COP-GFP TGF-b reporter, GFP fluorescence, 18 h; cells stimulated by added recombinant TGF-beta | Potency, µM (titrated, usually from 46.1 µM), usual class: inhibitors | hit rate 3% among 1,600; further: nearly all actives have a fitted effect of over 70% in size
Large screens that a line does not name were inactive (follow-up assays come after a bar, where shown); ! = not confirmed by another sample. Most compounds without a hit are left out; they make up all but 3.6% or so of the library. The call rests on the fitted dose curve; in most records, active means well fitted curve in the direction sought with a large enough effect; inconclusive means small, poorly fitted or top-dose-only effect, or another doubt; inactive means no such curve, though single readings can be large; an effect the other way counts as inactive or inconclusive.

COc1ccc(CCNC(=O)Cn2nnc(-c3ccc(C(F)(F)F)cc3)n2)cc1OC	none
Cc1nc(-c2ccc(S(=O)(=O)N3CCCN(CCc4ccccc4)CC3)s2)cs1	TGFb inhibitor 8.9µM, Nrf2 inh inconclusive | TGFb CAGA inh 8.2µM | HepG2 tox-2 inconclusive | TGFb CCL64 inh inconclusive | TGFb COP inh inactive
O=c1cc(NS(=O)(=O)c2ccccc2)nc(SCc2ccc(Cl)cc2)[nH]1	TGFb inhibitor 4µM | TGFb CAGA inh inconclusive | HepG2 tox-2 inactive | TGFb CCL64 inh 18µM | TGFb COP inh inactive
CCc1nc(Nc2ccncc2)c2oc3ccccc3c2n1	TGFb inhibitor inconclusive | TGFb CAGA inh 12µM | HepG2 tox-2 inconclusive | TGFb CCL64 inh inconclusive | TGFb COP inh inactive
Cc1ccc(C(=O)C[n+]2ccc3ccccc3c2)cc1	Nrf2 inh inconclusive
O=C(O)CCCC(=O)Nc1ccc(S(=O)(=O)Nc2nccs2)cc1	Nrf2 inh inconclusive
CC(=O)NC(=O)COC(=O)/C=C/c1c(C)nn(Cc2c(Cl)cccc2Cl)c1Cl	Nrf2 inh inconclusive
O=C(NC(=S)Nc1ccc(Br)c(Cl)c1)C1CC1	TGFb inhibitor 1.6µM | TGFb CAGA inh 0.82µM | HepG2 tox-2 2.1µM | TGFb CCL64 inh inconclusive | TGFb COP inh inactive
COc1cc2c(cc1OC)C(C)N(C(=O)c1cc(C)on1)CC2 (centres undefined)	A549 tox inconclusive, TGFb inhibitor 11µM, Nrf2 inh inconclusive | TGFb CAGA inh 7.3µM | HepG2 tox-2 inactive | TGFb CCL64 inh inconclusive | TGFb COP inh inconclusive
Cc1ccc(N2CCN(C(=O)c3ccccc3)CC2)c(C)c1	TGFb inhibitor 10µM | TGFb CAGA inh inconclusive | HepG2 tox-2 inactive | TGFb CCL64 inh 18µM | TGFb COP inh inactive
N#CC(c1ccc(Cl)cc1)c1ccc2c(C(F)(F)F)cc(C(F)(F)F)nc2n1 (centres undefined)	A549 tox 5.8µM, TGFb inhibitor 3.5µM, Nrf2 inh 1.5µM | TGFb CAGA inh 5.2µM | HepG2 tox-2 6.5µM | TGFb CCL64 inh 1.5µM | TGFb COP inh inactive
Cn1cnc([N+](=O)[O-])c1S(=O)(=O)Oc1cccc2ccccc12	A549 tox inconclusive, TGFb inhibitor inconclusive, Nrf2 inh inconclusive
O=C(NCc1ccc2c(c1)OCO2)c1cc([N+](=O)[O-])ccc1N1CCCCC1	A549 tox inconclusive, TGFb inhibitor inconclusive | TGFb CAGA inh inconclusive | HepG2 tox-2 inactive | TGFb CCL64 inh inconclusive | TGFb COP inh inactive
Cn1c(N)c(C(=O)COC(=O)c2ccc(C(F)(F)F)cc2)c(=O)n(C)c1=O	none
Cn1cc(C(=O)N/N=C/C=C/c2ccccc2)ccc1=O	none
O=[N+]([O-])c1cccc(-c2nc(-c3ccncc3)no2)c1	none (no result: Nrf2 inh)
Cc1ccc(C2CC(c3cccs3)=NN2C(=O)CSC2=NN3CCCC(=O)N=C3S2)cc1 (centres undefined)	none
O=C(NC(=S)Nc1cccc(Cl)c1Cl)C1CC1	TGFb inhibitor 1.3µM, Nrf2 inh inconclusive | TGFb CAGA inh 1.8µM | HepG2 tox-2 3.7µM | TGFb CCL64 inh 15µM | TGFb COP inh inactive
Cc1ccccc1C(=O)N1CCN(c2ccc(NC(=O)CSc3ccc(Cl)cc3)cc2)CC1	TGFb inhibitor 4.5µM, Nrf2 inh 21µM | TGFb CAGA inh 4.1µM | HepG2 tox-2 inconclusive | TGFb CCL64 inh inconclusive | TGFb COP inh inactive
Cc1cccc(N2CCN(C(=O)c3ccc(S(=O)(=O)N(C)c4ccccc4)cc3)CC2)c1C	TGFb inhibitor 5.6µM, Nrf2 inh inconclusive | TGFb CAGA inh 9.2µM | HepG2 tox-2 inactive | TGFb CCL64 inh inconclusive | TGFb COP inh inactive
COc1ccc(C(=O)/C=C/C(=O)N(Cc2ccc(F)cc2)C(C(=O)NC2CCCCC2)c2ccncc2)c(O)c1 (centres undefined)	TGFb inhibitor 10µM | TGFb CAGA inh inconclusive | HepG2 tox-2 inactive | TGFb CCL64 inh 13µM | TGFb COP inh inactive
Cn1nc(C(F)(F)F)c2cc(C(=O)Nc3ccc(F)cc3)sc21	A549 tox inconclusive, Nrf2 inh inconclusive
Cc1ccc(CCNC(=O)C23C[C@H]4C[C@@H](C2)CC(n2nnc(C)n2)(C4)C3)cc1	none
Cc1ccc(S(=O)(=O)N2CCN(C(=O)c3ccccc3Cc3ccccc3)CC2)c(C)c1	TGFb inhibitor 11µM | TGFb CAGA inh 16µM | HepG2 tox-2 inconclusive | TGFb CCL64 inh inconclusive | TGFb COP inh inactive
O=C(COC(=O)CC(c1ccccc1)c1ccccc1)NCc1ccc(Cl)cc1	TGFb inhibitor 11µM | TGFb CAGA inh inconclusive | HepG2 tox-2 inconclusive | TGFb CCL64 inh inconclusive | TGFb COP inh inactive
O=C(NCc1cccc(Cl)c1)c1cc2ccc3cccnc3c2[nH]1	none
COc1ccc(CN2C[C@H]3CCCN3c3cc(Br)ccc3S2(=O)=O)cc1	TGFb inhibitor 10µM | TGFb CAGA inh 8.2µM | HepG2 tox-2 inactive | TGFb CCL64 inh inconclusive | TGFb COP inh inactive
CCc1ccc(/C=C2\SC(=S)N(CCC(=O)NCCCN3CCOCC3)C2=O)cc1	A549 tox inconclusive, Nrf2 inh inconclusive
CCCCOc1ccc(/C=C2/Sc3ccccc3C2=O)cc1	Nrf2 inh inconclusive
CCCCCC(=O)Nc1cccc(C2=NOC3(C2)C[C@H](C(N)=O)N(C(=O)c2ccccc2C(=O)c2ccccc2)C3)c1 (some centres undefined)	TGFb inhibitor 11µM | TGFb CAGA inh inconclusive | HepG2 tox-2 inactive | TGFb CCL64 inh inconclusive | TGFb COP inh inactive
Cn1c2ccc(F)cc2c2nnc(SCCN3CCOCC3)nc21	none
O=C(CS(=O)CC(=O)N(CC(=O)NC1CCCC1)c1ccccc1F)Nc1ccc(F)cc1 (centres undefined)	none

High-throughput results deposited in PubChem by National Center for Advancing Translational Sciences (NCATS).
